Results reported in PubChem BioAssay.
Calls of active or inactive are those of the source. Unless noted, no rule for the calls is given here.

Columns and labels:
[1] = tested on: XIP peptide (Xip251-270) binding; test: XIP fragment 251-270 binding compounds – biochemical, small-molecule microarray, fluorescence 635/667 nm, 0.1 µg/mL protein, primary screen (AID 1182); settings: fluorescent protein binding, 635 nm, higher = more signal, called active from +8 up or from −8 down
XIP peptide (Xip251-270) = test: compounds binding XIP fragment 251-270 – biochemical, small-molecule microarray, fluorescence 635/667 nm, 0.5 µg/mL protein, primary screen (AID 1183); settings: fluorescence 635 nm, higher = more signal
[2] = blood-stage malaria parasite viability loss – strain 3D7, DAPI fluorescence, 100 nL, primary screen (AID 1184);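 also: parasites grown inside human red blood cells in medium with human serum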; settings: P. falciparum 3D7 growth, 3 d, higher = more signal
[3] = target: Homeobox protein Hox-A13 (Mus musculus) (UniProt Q62424); test: disruptors of Hoxa13 oligonucleotide interaction – biochemical, fluorescence polarization, labeled oligonucleotide, primary screen (AID 1185); settings: Hoxa13:DNA binding, 15 min, higher = more signal, called active from +8 up or from −8 down
Chain of Homeobox protein Hox-A13 (Mus musculus) (Q62424 whole entry, looked up): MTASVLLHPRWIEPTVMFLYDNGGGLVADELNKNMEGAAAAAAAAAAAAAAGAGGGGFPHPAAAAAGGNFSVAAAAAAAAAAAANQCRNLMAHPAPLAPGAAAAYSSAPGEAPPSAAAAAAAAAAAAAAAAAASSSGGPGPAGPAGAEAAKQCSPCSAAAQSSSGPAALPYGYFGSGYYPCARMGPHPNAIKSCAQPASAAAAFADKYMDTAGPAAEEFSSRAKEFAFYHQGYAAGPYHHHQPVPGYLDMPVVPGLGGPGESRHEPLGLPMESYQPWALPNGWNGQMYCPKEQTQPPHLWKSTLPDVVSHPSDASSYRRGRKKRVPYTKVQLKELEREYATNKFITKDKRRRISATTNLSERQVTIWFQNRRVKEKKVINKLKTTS

[4] = blockers of DNA damage checkpoint Chk1 activation – imaging, HeLa, hydroxyurea, phospho-Chk1 antibody, percent positive cells, primary screen (AID 1186); settings: hydroxyurea-induced phospho-Chk1 immunofluorescence imaging, higher = more signal
[5] = blockers of DNA damage checkpoint Chk1 activation – imaging, HeLa, hydroxyurea, phospho-Chk1 nuclear intensity, primary screen (AID 1187); settings: hydroxyurea-induced phospho-Chk1 immunofluorescence imaging, higher = more signal

Row | Structure (SMILES) | composite z-score [1] | composite z-score (XIP peptide (Xip251-270)) | z-score [2] | z-score [3] | z-score [4] | z-score [5]
1 | O=C(NCCO)C1=C[C@H](Oc2ccccc2I)[C@@H](O)[C@H](N(Cc2ccco2)C(=O)Cc2ccccc2)C1 | 0.143 (inactive) | -1.13 | -1.32 | -2.48 (inactive) | 0.0831 (inactive) | 0.304 (inactive)
2 | COC(=O)C(CC#Cc1ccc2c(c1)[C@]1(C(=O)N2)[C@H](C(=O)Nc2nc3ccccc3s2)[C@H]2C(=O)O[C@H](c3ccccc3)[C@H](c3ccccc3)N2[C@@H]1c1ccc(O)cc1)C(=O)OC | 0.297 (inactive) | 0.794 | -1.89 | -0.424 (inactive) | -0.558 (inactive) | -1.09 (inactive)
3 | CN(C)CCCCCCNC(=O)[C@@H]1C[C@@H]2C(=O)N[C@@H](Cc3ccccc3)C(=O)N2[C@@H]1c1ccc(O)cc1 | 0.594 (inactive) | 0.887 | -1.19 | -2.65 (inactive) | -0.165 (inactive) | 0.272 (inactive)
4 | CC1CC/C=C\[C@H]2OC34C=CCN(Cc5ccccc5)C(=O)[C@H]3N(CCCO)C(=O)[C@@H]4C2C(=O)O1 (stereo partly drawn) | 0.15 (inactive) | 0.737 | 0.295 | -4.95 (inactive) | -0.364 (inactive) | -0.491 (inactive)
5 | C=CCN1C(=O)[C@@]2(CC=C)N=C(c3ccc(OCCCO)cc3)O[C@H]2c2ccccc21 | 0.881 (inactive) | 0.751 | -1.99 | -2.65 (inactive) | -0.772 (inactive) | -0.86 (inactive)
6 | C=C(/C(=C/C[C@H](OC(C)=O)c1ccc(CO)o1)c1cc(C(=O)OC)ccc1OC)C(C)C | -0.508 (inactive) | -0.567 | -2.09 | -4.8 (inactive) | -0.33 (inactive) | -0.286 (inactive)
7 | C[N+](C)(C)CCCCCCNC(=O)[C@@H]1C[C@@H]2C(=O)N[C@@H](Cc3ccccc3)C(=O)N2[C@@H]1c1cccc(OCCO)c1 | 0.694 (inactive) | 0.814 | -0.145 | -4.83 (inactive) | -0.362 (inactive) | -0.398 (inactive)
8 | CC(C)[Si](C#Cc1ccc(Oc2ccccc2)cc1)(O[Si](C#Cc1ccc(Oc2ccccc2)cc1)(C(C)C)C(C)C)C(C)C | 0.467 (inactive) | -0.0968 | -1.37 | -2.37 (inactive) | -1.01 (inactive) | -0.556 (inactive)
9 | COc1ccccc1CN1C(=O)c2ccccc2[C@@H](C(=O)NC2CC2)[C@@H]1c1ccc(CO)cc1 | 0.98 (inactive) | 0.835 | -1.79 | -2.46 (inactive) | 0.0151 (inactive) | 0.351 (inactive)
10 | COC(=O)[C@@]1(Cc2ccccc2)[C@H]2c3cc(C(=O)N(C)C)n(Cc4ccsc4Br)c3C[C@H]2CN1C(=O)c1ccccc1 | 0.274 (inactive) | 0.116 | -1.51 | -4.23 (inactive) | 0.567 (inactive) | 0.0591 (inactive)
11 | C=C(/C(=C/C[C@H](OC(C)=O)c1ccccc1OCCO)c1cnc2ccccc2c1)C(C)C | 0.609 (inactive) | -0.167 | -2.76 | -5.41 (inactive) | 0.284 (inactive) | -0.141 (inactive)
12 | C=CCC(OC(C)=O)[C@@H]1[C@@H](N(Cc2ccc(-c3ccccc3)cc2)C(=O)c2cccc3ccccc23)c2cc(OCCCO)ccc2N1C(=O)c1ccc(-c2ccccc2)cc1 (stereo partly drawn) | -0.299 (inactive) | -0.321 | -2.81 | -1.22 (inactive) | -0.627 (inactive) | -0.234 (inactive)
13 | CCCC[C@@H]1C[C@H]1[C@@H](NC(=O)c1cccs1)c1ccc(-c2ccccc2)cc1 | 0.217 (inactive) | -0.319 | 0.0576 | -1.5 (inactive) | 0.0111 (inactive) | 0.0204 (inactive)
14 | O=C1NC(=O)C2C1C=CC(C(O)c1cccs1)N2Nc1ccc(Cl)cc1Cl (stereo not drawn) | 0.228 (inactive) | 0.554 | -0.335 | -4.05 (inactive) | -0.266 (inactive) | -0.45 (inactive)
15 | C=C(CC1([C@@H](NP(=O)(c2ccccc2)c2ccccc2)[C@H]2C[C@@H]2CCCC)CC1)c1ccccc1 | -0.0402 (inactive) | 0.143 | -0.548 | -2.33 (inactive) | 0.779 (inactive) | 1.12 (inactive)
16 | CCC[C@@H]1C[C@@]1(CCC)[C@@H](NS(=O)(=O)c1cccc2cccnc12)c1ccc(Cl)cc1 | 0.0535 (inactive) | -0.271 | -0.586 | -0.392 (inactive) | 0.555 (inactive) | 0.618 (inactive)
17 | CCOC(=O)C[C@H]1[C@H](OC(=O)c2ccc(C(=O)c3ccccc3)cc2)[C@@H](NC(=O)CC(C)C)c2cc(OCCCO)ccc2N1C(=O)c1ccc2ccccc2n1 | 1.24 (inactive) | 0.642 | -0.057 | -2.72 (inactive) | -0.776 (inactive) | -0.687 (inactive)
18 | COCCOC(=O)N1C(=O)[C@@]2(c3cc(C#Cc4ccc(OC)cc4)ccc31)[C@H](c1ccc(O)cc1)N1[C@H](c3ccccc3)[C@H](c3ccccc3)OC(=O)[C@H]1[C@@H]2C(=O)N1CCc2cc(OC)c(OC)cc2C1 | 0.109 (inactive) | 0.629 | -2.17 | -1.71 (inactive) | 0.264 (inactive) | 0.948 (inactive)
